Compound activity deposited in PubChem by National Center for Advancing Translational Sciences (NCATS).
TCR activator: Activators of T cell receptors: qHTS campaign. primary human leukocytes, anti-CD3, IL-2 HTRF, 48 h. Potency, µM (series often up to 9.22 µM), without a hit: at the top dose activation of IL-2 secretion, actives largely listed as activators. 330,000 tested, under 10 active. AID 504894, 2011; also: % of control where 0% means no effect
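Activity was scored as IL-2 release from primary human leukocytes given only a TCR signal (a-CD3 beads) plus compound for 48 hr. Detection used a two-antibody HTRF format read at 665nm.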
TSHR antagonist: Antagonists of the Thyroid Stimulating Hormone Receptor: HTS campaign; TSHR-expressing cells, TSH-stimulated cAMP HTRF, 2 h; hits give low values; hit rate 0.2% among 330,000; Thyrotropin receptor (Homo sapiens), P16473; activity change, negative = inhibition, % at 11.5 µM;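 active = activity change below a set negative limit, meaning inhibition stronger than a set level, cut at about -70% in these data; inconclusive = activity change between two set negative limits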; also: % is scaled to controls: 0 for no effect and ±100 for the full control effect
Target sequence (P16473 whole entry, looked up): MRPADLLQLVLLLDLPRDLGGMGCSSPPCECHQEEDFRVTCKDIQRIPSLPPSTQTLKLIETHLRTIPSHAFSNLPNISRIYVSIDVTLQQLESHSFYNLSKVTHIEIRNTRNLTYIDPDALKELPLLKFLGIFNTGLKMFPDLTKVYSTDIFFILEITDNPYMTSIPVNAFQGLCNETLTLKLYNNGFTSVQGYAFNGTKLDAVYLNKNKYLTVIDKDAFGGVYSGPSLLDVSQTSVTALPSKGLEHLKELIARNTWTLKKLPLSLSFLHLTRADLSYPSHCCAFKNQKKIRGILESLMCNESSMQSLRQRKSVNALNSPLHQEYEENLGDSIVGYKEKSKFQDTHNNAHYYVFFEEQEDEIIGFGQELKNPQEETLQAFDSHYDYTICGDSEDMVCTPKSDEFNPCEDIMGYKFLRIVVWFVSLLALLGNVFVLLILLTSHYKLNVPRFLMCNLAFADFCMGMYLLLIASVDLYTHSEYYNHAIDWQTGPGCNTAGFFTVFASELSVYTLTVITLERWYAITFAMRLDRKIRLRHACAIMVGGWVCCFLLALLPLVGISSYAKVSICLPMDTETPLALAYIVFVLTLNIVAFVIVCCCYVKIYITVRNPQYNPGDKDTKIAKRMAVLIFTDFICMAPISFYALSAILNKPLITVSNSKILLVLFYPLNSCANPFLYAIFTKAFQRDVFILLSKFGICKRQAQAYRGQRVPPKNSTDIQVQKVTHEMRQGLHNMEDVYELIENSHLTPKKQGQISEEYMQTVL
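Inhibition of cAMP made by TSHR-expressing cells under TSH stimulation (4nM final, EC80; 2 h, 37 deg C) is quantified with a one-step lysis HTRF kit, anti-cAMP cryptate versus cAMP-d2.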
RXFP1 antagonist: qHTS Assay for Antagonists of the Relaxin Receptor RXFP1; HEK293-RXFP1, relaxin-stimulated cAMP HTRF, 30 min; hits give low values; activity change, negative = inhibition, % at 57.5 µM; Relaxin receptor 1 (Homo sapiens), Q9HBX9; hit rate 0.59% among 350,000;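 active = activity change of -60% or lower, but not beyond a set lower limit; inconclusive = change between -60% and -40%, or beyond the set limit; inactive = change above -40%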; also: % is scaled to controls: 0 for no effect and ±100 for the full control effect
PTHR1 agonist: qHTS for PTHR1 Agonists: Primary Screen; Parathyroid hormone/parathyroid hormone-related peptide receptor (Homo sapiens), Q03431; HEK293 GP2 PTHR1 cells, GloSensor cAMP luminescence, 1 h; Potency, µM (top dose mostly 115 µM), inactives show top-dose activation, actives largely listed as activators; hit rate 0.075% among 410,000; also: potency is read from the fitted curve at half-maximal effect; nearly all actives have a fitted effect of over 55% in size
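HEK-293-derived GP2 cells expressing PTHR1 and a GloSensor cAMP reporter, 3,000/well, plated overnight, given luciferin plus IBMX (each 0.5 mM as added) for 1 h at 37 °C, then compound for 1 h at 37 °C. Luminescence was read after 15 min at room temperature.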
NPSR antag: qHTS Assay for Antagonists of the Neuropeptide S Receptor: cAMP Signal Transduction | Q6W5P4 | AID 1461, 2008 | Potency, µM (highest dose often 38.3 µM), without a hit: at the top dose activity change, negative = inhibition, actives largely listed as inhibitors | CHO-NPSR cells, cAMP TR-FRET, antagonist mode | hit rate 1% among 220,000; also: potency is read from the fitted curve at half-maximal effect; % is scaled to controls: 0 for no effect and ±100 for the full control effect; nearly all actives have a fitted effect of over 50% in size
RXFP1 agonist: qHTS Assay for Agonists of the Relaxin Receptor RXFP1; HEK293T-RXFP1 cAMP TR-FRET, 30 min; response scale: percent of porcine relaxin response, buffer zero; hit rate 0.3% among 370,000; Potency, µM (series often up to 57.5 µM), for inactives: at the highest dose activation, most hits filed as activators; Relaxin receptor 1 (Homo sapiens), Q9HBX9; also: potency is read from the fitted curve at half-maximal effect; % is scaled to controls: 0 for no effect and ±100 for the full control effect; nearly all actives have a fitted effect of over 60% in size
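cAMP rise read by TR-FRET after 30 min, 37C compound exposure (up to 58 uM) in RXFP1-transfected HEK293 cells with Ro 20174 present. EC50 from Hill-equation fits, with 29 nM porcine relaxin as 100% and buffer as basal.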
* = called active by the depositor; i = inactive; ? = inconclusive; . = no result shown; [ ] = another dose, or the depositor's remark. The sample as a whole holds a higher share of hits than the screen did. Unless noted, calls follow the shape of the dose curve; as a rule, active = well fitted curve in the direction sought with a large enough effect; inconclusive = small, poorly fitted or top-dose-only effect, or another doubt; inactive = no such curve, though single readings can be large; an effect the other way counts as inactive or inconclusive.

SMILES	TCR activator	TSHR antagonist	RXFP1 antagonist	PTHR1 agonist	NPSR antag	RXFP1 agonist
CN(C)c1ccc(NC(=O)C2C3C=CC(C3)C2C(=O)O)cc1 (centres undefined)	13%	-89*	-119*	i	.	-15%
Cc1cc(C)n(C(=O)/C(C#N)=N/Nc2cc(Cl)cc(Cl)c2)n1	5%	-82*	1	-39%	-21%	2%
Cc1ccc(OCCSc2nc3ccccc3n2CC(=O)NC(C)C)cc1	.	.	.	-18%	.	-7%
COC(=O)C1=C(C)NC(COC(N)=O)=C(C(=O)OC(C)C)C1c1cccc(Cl)c1Cl (centres undefined)	.	.	-25	.	.	.
O=S(=O)(c1ccc(Cl)cc1)c1nc(-c2ccco2)oc1SCc1ccc(F)cc1	.	.	-12	-12%	.	0%
COCCN(CCOc1cc(C)cc(C)c1)Cc1ccc(Cl)cc1	0%	-1	-22	-4%	.	2%
Nc1nc2nc[nH]c2c(=O)[nH]1	-3%	-71*	.	-9%	.	-1%
O=S(=O)(Nc1ccc(-c2csc(-c3ccccc3)n2)cc1)c1ccc(F)cc1	-1%	-15	-7	-3%	?	1%
COc1ccc2[nH]c3c(N4CC(C)OC(C)C4)ncnc3c2c1 (centres undefined)	2%	-11	-4	-3%	-12%[46.1 µM]	12%
O=C(NCC1CCCO1)c1ccc2c(=O)n(CC3CCCO3)c(=S)[nH]c2c1 (centres undefined)	0%	7	-3	i	-14%[46.1 µM]	0%
CCNc1nc(N)c(C(=O)C23CC4CC(CC(C4)C2)C3)s1	-3%	-16	-68*	i	25%	4%
COc1ccc2cccc(CCNC(C)=O)c2c1	.	.	10	.	.	.
COc1ccc(-c2nnc(NC(=O)c3ccc(S(=O)(=O)N4CCCc5ccccc54)cc3)o2)cc1	-6%	?	-65*	-22%	-16%[46.1 µM]	2%
CC1CCC(NC(=O)c2ccc(CS(=O)(=O)c3cccc(C(F)(F)F)c3)o2)CC1 (centres undefined)	.	.	.	i	.	0%
COCCNC(=O)C(OC(=O)c1nsc(Cl)c1Cl)C(C)C (centres undefined)	-6%	30	9	-1%	-2%	18µM*
N#CC1=C2SCN(Cc3ccccc3)CN2C(=O)CC1c1ccc2c(c1)OCO2 (centres undefined)	3%	-3	-20	1%	-10%[46.1 µM]	0%
COc1ccc(N2C(=O)C(Cl)=C(Oc3cccc(OC)c3)C2=O)cc1	-1%	-9	-17	-24%	10µM*	0%
Cc1ccc(-c2nn(-c3ccccc3)cc2/C=N/NC(=O)c2ccncc2)o1	-7%	7	-15	-20%	-21%	0%
CCc1ccc(CNC(=O)C2CCN(C(=O)N3CC(CC)Oc4ccc(C)cc43)CC2)cc1 (centres undefined)	.	.	-68*	-89%	.	-1%
CCc1ccc(/C=C2\Oc3c(ccc(O)c3CN3CCN(C)CC3)C2=O)cc1	4%	7	0	1%	10µM*	17%
CC(=O)C1=C(c2ccc(Cl)c(Cl)c2)N(C(C)=O)n2c(C)nnc2S1	.	.	-84*	i	.	5%
Cc1ccn2c(NC(=O)c3ccccc3)c(-c3cccs3)nc2c1	-2%	10	15	i	-13%[46.1 µM]	-4%
CC(NC(CCc1ccccc1)C(=O)O)C(=O)N1C(=O)N(C)CC1C(=O)O (centres undefined)	.	.	7	.	.	.
COc1ccccc1/C=C1\SC(=S)N(CC(=O)NC2CCS(=O)(=O)C2)C1=O (centres undefined)	2%	-6	3	-4%	.	-2%
COc1ccc(OC)c(C2C(C(=O)Nc3ccccc3OC)=C(C)Nc3c(C(=O)Nc4ccc(F)cc4)cnn32)c1 (centres undefined)	.	.	-14	i	.	3%
Cc1c(C(=O)NN2CCCCC2)nn(-c2ccc(Cl)cc2Cl)c1-c1ccc(Cl)cc1	.	.	-71*	.	.	.
CCCOc1ccc(C2C(C(=O)c3ccco3)=C(O)C(=O)N2CCN2CCOCC2)cc1OC (centres undefined)	.	0	.	.	-5%[46.1 µM]	4%
